Source: PubChem BioAssay (EPA / NIEHS)
Records with an inconclusive call do not appear. The source made the active and inactive calls. Rule for the calls, unless noted: active = hit-call score of the fitted dose curve at least 0.9, where 1 is the maximum; inactive = score below 0.9.

Legend:
[1] = CCTE_Deisenroth_5AR_NBTE_donor: CCTE's 5alpha-reductase NanoBRET Target Engagement Assay […], Deisenroth Lab (AID 2284319); details: actives raise or lower the signal
Procedure, shortened: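 Donor NanoLuc luminescence at 460-20 nm is the read-out, serving artifact detection. Transiently expressed SRD5A2-NanoLuc in HEK293T; 5 h total chemical exposure, testosterone tracer added for the final 2 h; fitting bidirectional relative to DMSO baseline.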

[2] = CCTE_Deisenroth_5AR_NBTE_acceptor: CCTE's 5alpha-reductase NanoBRET Target Engagement Assay - Autofluorescence Screen, Deisenroth Lab (AID 2284321); details: actives raise or lower the signal;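 note: compound fluorescence in the acceptor channel under 460 nm excitation flags autofluorescence artifacts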
Procedure, shortened: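 Acceptor-channel fluorescence flags artifacts, with excitation fixed at 460 nm. Nominal 100 uM chemical samples were read in triplicate runs, and signal changes were fitted in both directions relative to DMSO.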

SRD5A2 (gene 6716) = assay: CCTE_Deisenroth_5AR_NBTE_ratio: CCTE's 5alpha-reductase NanoBRET Target Engagement Assay - Ratio, Deisenroth Lab (AID 2284322); details: actives raise or lower the signal
Procedure, shortened: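 Reverse-transfect HEK293T with pNLF1-C-SRD5A2, express 20 h. Pre-incubate cells with chemical 3 h (8-point series, 10 nM - 29.9 uM, duplicate). Add testosterone tracer, 2 h more. Add substrate/inhibitor, read donor and acceptor emission.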

[3] = CCTE_Padilla_ZF_Score.General: CCTE's 144 Hour Post-fertilization zebrafish Assay Score for General Malformation, Padilla Lab (AID 2284411)
Procedure, shortened: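 Wild-type zebrafish embryos were plated singly at 6-8 hpf in 10% Hanks' and exposed in sealed wells at 26C until rinsed on 5 dpf. At 6 dpf two blinded assessors scored mortality, hatching and malformations by stereomicroscopy; gain-of-signal versus DMSO.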

[4] = IUF_NPC2-5_viability_120hr: Viability Assessment at 120 hours in the Leibniz Research Institute for Environmental Medicine (IUF) Neural Progenitor Cell Migration and Differentiation Assay (NPC2-5) (AID 2284312)
Procedure, shortened: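 Human fetal (GW 16-19) neural progenitor spheres of 0.3 mm were plated on poly-D-lysine/laminin in N2 differentiation medium and exposed from day 0 for 120 h, with half-medium refresh at day 3. Viability was read as alamar blue resazurin-to-resorufin fluorescence against DMSO.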

[5] = CCTE_Mundy_HCI_iCellGluta_NOG_NeuriteLength: CCTE's Neurite Outgrowth Assay in iCellGluta cells for Neurite Length, Mundy Lab (AID 2284318; active = hit-call score of the fitted dose curve at least 0.9, where 1 is the maximum)
Procedure, shortened: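 Automated high-content imaging of betaIII-tubulin (Alexa Fluor-488) and Hoechst-stained cells gave neurite length, normalized to the DMSO baseline.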

[6] = IUF_NPC1_cytotoxicity_72hr: Cytotoxicity Assessment at 72 hours in the Leibniz Research Institute for Environmental Medicine (IUF) Neural Progenitor Cell Proliferation Assay (NPC1) (AID 2284332; active = hit-call score of the fitted dose curve at least 0.9, where 1 is the maximum;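 note: rising LDH signal means more cytotoxicity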)
Procedure, shortened: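 Single human fetal cortex neural progenitor spheres (GW 16-19, 0.25-0.35 mm) in EGF/FGF proliferation medium were exposed to compound for 72 h at 37C without renewal. Medium LDH release was read as resorufin fluorescence and fitted as gain-of-signal.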

[7] = CCTE_Mundy_HCI_iCellGluta_NOG_NeuronCount: CCTE's Neurite Outgrowth Assay in iCellGluta cells for Neuron Count, Mundy Lab (AID 2284340; active = hit-call score of the fitted dose curve at least 0.9, where 1 is the maximum;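 note: cells fixed about 48 h after compound addition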)
Procedure, shortened: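 Neuron count read by automated high-content imaging of Hoechst 33342 and betaIII-tubulin/Alexa Fluor-488 labelling in human iPSC glutamatergic neurons. Activity fitted relative to DMSO.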

TTR (gene 7276) = assay: CCTE_GLTED_hTTR_0.125uM: CCTE's human Transthyretin (hTTR) Inhibition Assay, with 0.125uM TTR, Great Lakes Toxicology and Ecology Division (GLTED) Lab (AID 2284431);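 note: hits lower the fluorescence signal relative to DMSO baseline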
Procedure, shortened: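 TTR at 0.125uM incubated 2 h with test chemical; displacement of bound ANSA read by fluorescence (ex 380, em 475). Activity is signal loss versus DMSO baseline.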

SERPINA7 (gene 6906) = assay: CCTE_GLTED_hTBG: CCTE's human Thyroxine-binding Globulin (TBG) Inhibition Assay, Great Lakes Toxicology and Ecology Division (GLTED) Lab (AID 2284343; active = hit-call score of the fitted dose curve at least 0.9, where 1 is the maximum;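 note: active chemicals lower fluorescence versus DMSO baseline by displacing probe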)
Procedure, shortened: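 Cell-free binding assay in which human TBG is incubated with test chemical for 2 hours and displacement of the fluorescent probe ANSA is read at 380 nm excitation/475 nm emission. Activity is fitted against DMSO as the negative control.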

[8] = CCTE_Mundy_HCI_iCellGluta_NOG_NeuriteCount: CCTE's Neurite Outgrowth Assay in iCellGluta cells for Neurite Count, Mundy Lab (AID 2284342; active = hit-call score of the fitted dose curve at least 0.9, where 1 is the maximum;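 note: chemical exposure about 48 hours starting 2 hours after plating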)
IYD (gene 389434) = assay: CCTE_GLTED_hIYD: CCTE's human Iodotyrosine Deiodinase (xIYD) Inhibition Assay, Great Lakes Toxicology and Ecology Division (GLTED) Lab (AID 2284317; active = hit-call score of the fitted dose curve at least 0.9, where 1 is the maximum;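 note: cell-free human IYD enzyme made in baculovirus insect cells; iodide freed from monoiodotyrosine measured by cerium arsenite color change at 420 nm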)
Procedure, shortened: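 Human IYD expressed in a baculovirus-insect cell system was incubated 3 h with monoiodotyrosine and test chemical. Released iodide, separated on Dowex columns, was quantified by the Sandell-Kolthoff reaction at 420 nm; plates were normalized to MNT and DMSO/NaOH controls.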

[9] = CCTE_Deisenroth_H295R-HTRF_384WELL_ESTRADIOL: CCTE's H295R-HTRF Assay Evaluation of Estradiol Concentration, Deisenroth Lab (AID 2284361); details: actives raise or lower the signal
Procedure, shortened: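 H295R cells exposed 48 h to chemicals at 0.001 - 100 uM final (nine points, triplicate); estradiol in conditioned medium measured by HTRF immunoassay, fitted bidirectionally versus DMSO. Viability by CellTiter-Glo on same plates.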

[10] = CCTE_Deisenroth_H295R-HTRF_384WELL_TESTOSTERONE: CCTE's H295R-HTRF Assay Evaluation of Testosterone Concentration, Deisenroth Lab (AID 2284373); details: actives raise or lower the signal
Procedure, shortened: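 Secreted testosterone was quantified by HTRF immunoassay of medium from human adrenocortical H295R cells after 48 h chemical exposure at 0.001–100 uM final. Gain or loss was fitted against DMSO. ATP-based viability was read on matched wells, five experimental replicates.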

[11] = CCTE_Deisenroth_H295R-HTRF_384WELL_CTOX: Cytotoxicity Assessment in CCTE's H295R-HTRF Assay, Deisenroth Lab (AID 2284380; active = hit-call score of the fitted dose curve at least 0.9, where 1 is the maximum)
Procedure, shortened: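 H295R adrenocortical carcinoma cells plated 24 h, then exposed 48 h to nine-point series 0.001–100 uM final, triplicate, n=5. ATP measured by CellTiter-Glo 2.0 luminescence on same plates after medium collection; loss versus DMSO.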

CC1CC(OC(=O)c2ccccc2O)CC(C)(C)C1 (centres undefined)
outcome [1]: inactive
outcome [2]: inactive
outcome (SRD5A2 (gene 6716)): inactive

O=C(O)c1cn(C2CC2)c2cc(N3CCNCC3)c(F)cc2c1=O
outcome [3]: inactive

N#Cc1ccc(CC(=NNC(=O)Nc2ccc(OC(F)(F)F)cc2)c2cccc(C(F)(F)F)c2)cc1
outcome [4]: inactive
outcome [5]: inactive
outcome [6]: inactive
outcome [7]: inactive

CCCCCCCCCC=O
outcome [3]: inactive
AC50 (TTR (gene 7276)): 9.95 µM (active)

O=C(Oc1ccccc1)c1ccc(O)cc1
AC50 (SERPINA7 (gene 6906)): 12.6 µM (active)
AC50 (TTR (gene 7276)): 0.326 µM (active)

CN(C)C(=N)N=C(N)N
outcome [4]: inactive
outcome [5]: inactive
outcome [6]: inactive
outcome [8]: inactive

CCCCCCCCCCCCCOS(=O)(=O)O
AC50 (IYD (gene 389434)): 34.2 µM (active)
AC50 [1]: 50 µM (active)
AC50 [2]: 43.2 µM (active)
AC50 (SRD5A2 (gene 6716)): 81.8 µM (active)
AC50 (SERPINA7 (gene 6906)): 31 µM (active)
AC50 (TTR (gene 7276)): 1.6 µM (active)

O=C1CCCCCCCCCCCCCCO1
outcome [3]: inactive

CSc1nc(NC2CC2)nc(NC(C)(C)C)n1
AC50 (TTR (gene 7276)): 10.8 µM (active)

CC(C)=CCC[C@](C)(O)[C@@H]1CC=C(C)CC1
outcome [1]: inactive
outcome [2]: inactive
outcome (SRD5A2 (gene 6716)): inactive
AC50 (SERPINA7 (gene 6906)): 19.2 µM (active)

O=C1OC2(c3cc(Br)c(O)c(Br)c3Oc3c2cc(Br)c(O)c3Br)c2c(Cl)c(Cl)c(Cl)c(Cl)c21
AC50 (IYD (gene 389434)): 23.7 µM (active)

CCn1c2ccccc2c2cc(N)ccc21
outcome [3]: inactive

CCCCCCCCCCCCCCCC(=O)OC[C@H](O)[C@H]1OC(=O)C(O)=C1O
AC50 (IYD (gene 389434)): 25.6 µM (active)
outcome [1]: inactive
outcome [2]: inactive
outcome (SRD5A2 (gene 6716)): inactive

CC(C)c1ccc(C(C)C)cc1
outcome [3]: inactive

c1ccc(CCCc2ccccn2)cc1
AC50 (SERPINA7 (gene 6906)): 22.2 µM (active)

CCCCCCCCC=O
outcome [3]: inactive

O=[N+]([O-])c1cc(C(F)(F)F)ccc1Cl
outcome [3]: inactive

CCCCCCCCCCCCCCCC(=O)O
AC50 (IYD (gene 389434)): 80.9 µM (active)

O=c1cc(-c2ccccc2)oc2cc(O)cc(O)c12
AC50 (TTR (gene 7276)): 0.06 µM (active)

O=C1c2ccccc2C(=O)N1SC1CCCCC1
AC50 (SERPINA7 (gene 6906)): 29.4 µM (active)

C#C[C@]1(O)CC[C@H]2[C@@H]3CCC4=Cc5oncc5C[C@]4(C)[C@H]3CC[C@@]21C
AC50 [9]: 38.2 µM (active)
AC50 [10]: 0.362 µM (active)
outcome [11]: inactive

CCCCCCCCCCCCCC(=O)O
AC50 (IYD (gene 389434)): 100 µM (active)
outcome [1]: inactive
outcome [2]: inactive
outcome (SRD5A2 (gene 6716)): inactive
AC50 (TTR (gene 7276)): 1.93 µM (active)

BrC1CCC(Br)C(Br)CCC(Br)C(Br)CCC1Br (centres undefined)
outcome [1]: inactive
outcome [2]: inactive
outcome (SRD5A2 (gene 6716)): inactive

CCCCCC(CO)CCC (centres undefined)
outcome [1]: inactive
outcome [2]: inactive
outcome (SRD5A2 (gene 6716)): inactive

Cc1ccc(S)cc1
AC50 (SERPINA7 (gene 6906)): 1.59 µM (active)

O=Nc1ccc(Nc2ccccc2)cc1
AC50 [1]: 23.4 µM (active)
AC50 [2]: 50 µM (active)
AC50 (SRD5A2 (gene 6716)): 75.4 µM (active)
AC50 (SERPINA7 (gene 6906)): 15.9 µM (active)
AC50 (TTR (gene 7276)): 7.46 µM (active)

CC(C)=CCCC(C)=CCCC(C)=CCO
AC50 (TTR (gene 7276)): 19.9 µM (active)

CCN(CC)c1ccc(C(=C2C=CC(=[N+](CC)CC)C=C2)c2ccc(S(=O)(=O)O)cc2S(=O)(=O)[O-])cc1
outcome [1]: inactive
AC50 [2]: 13 µM (active)
AC50 (SRD5A2 (gene 6716)): 3.22 µM (active)

CCCCC(CC)COCCC#N (centres undefined)
outcome [3]: inactive

CCN(CC)c1ccc2c(-c3ccccc3C(=O)O)c3ccc(=[N+](CC)CC)cc-3oc2c1
outcome [1]: inactive
outcome [2]: inactive
AC50 (SRD5A2 (gene 6716)): 22.1 µM (active)
